# Data: the antibiotic and cytotoxicity screens of Wong et al. (2023)
# Among all 39,000 compounds or so, about 3,300 (8.5%) were called active. The sample holds actives, similar compounds and a random draw of the others, so the mix is not that of the screen.
# System: HepG2
# Experiment: cytotoxicity call (relative viability < 0.9)
# Conditions: 10 µM
row,SMILES,cytotoxicity call
1,COc1ccc(S(=O)(=O)N2C[C@H](O)COC[C@H]3O[C@@H](CC(=O)NCCCN(C)C)CC[C@@H]32)cc1,inactive
2,CNC(=O)C[C@H]1CC[C@@H]2[C@H](COc3ccc(NC(=O)c4ccc(C(F)(F)F)cc4)cc3C(=O)N2C)O1,inactive
3,O=C(C1=C[C@H](c2coc3ccccc3c2=O)C[C@H](OCCCCO)O1)N1CCOCCOCCOCCOCC1,inactive
4,COc1cc2c(cc1OC)C(=O)NCC2,active
5,COc1ccc(S(=O)(=O)N(C)C[C@@H]2Oc3ccc(NS(=O)(=O)c4cccs4)cc3C(=O)N([C@@H](C)CO)C[C@@H]2C)cc1,active
6,Cn1cccc1C(=O)NCc1cn2c(n1)CN(S(C)(=O)=O)CC2,inactive
7,CC(C)(C)S(=O)N1Cc2cc(C(=O)NCc3ccc4c(c3)OCO4)nc(-c3cccc(-c4cccc(F)c4)c3)c2[C@H]1CCO (stereo partly specified),active
8,COc1cccc(NC(=O)N(C)C[C@H]2Oc3ncc(C#Cc4cccnc4)cc3C(=O)N([C@H](C)CO)C[C@H]2C)c1,inactive
9,COc1ccc(-c2cnc3c(c2)C(=O)N([C@H](C)CO)C[C@H](C)[C@H](CN(C)C(=O)C2CCOCC2)O3)cc1,inactive
10,C[C@@H]1CCCCO[C@H](CN(C)S(=O)(=O)c2ccccc2)[C@@H](C)CN([C@H](C)CO)C(=O)c2cc(NC(=O)Nc3ccc(C(F)(F)F)cc3)ccc2O1,active
11,COc1ccc(S(=O)(=O)N(C)C[C@@H]2OCCCC[C@@H](C)Oc3ccc(NS(=O)(=O)c4cn(C)cn4)cc3C(=O)N([C@@H](C)CO)C[C@H]2C)cc1,inactive
12,CN(C)CCOc1c(Br)cc(/C=C/C(=O)NCCCOc2c(Br)cc(CCN(C)C)cc2Br)cc1Br,active
13,CC[C@H]1Sc2ccccc2NC1=O,inactive
14,C[C@@H]1CN([C@H](C)CO)C(=O)c2cc(NC(=O)Nc3cccc4ccccc34)ccc2O[C@@H](C)CCCCO[C@H]1CN(C)Cc1ccccc1,active
15,C[C@@H]1CCCCO[C@H](CN(C)CC2CC2)[C@@H](C)CN([C@H](C)CO)C(=O)c2cc(NC(=O)Nc3ccc4c(c3)OCO4)ccc2O1,inactive
16,Cc1ccc(C(=O)N2c3ccccc3Sc3ccccc32)cc1,inactive
17,CC1(C)OC2CC(=O)OCC23C1CC(=O)C1(C)C3CCC2(C)C(c3ccoc3)OC(=O)C3OC321 (stereo unspecified),inactive

row,SMILES,cytotoxicity call
1,C[C@@H]1CN([C@@H](C)CO)C(=O)c2cccc(NC(=O)Nc3ccc(C(F)(F)F)cc3)c2O[C@@H]1CN(C)S(C)(=O)=O,inactive
2,C[C@H](CO)N1C[C@H](C)[C@@H](CN(C)S(=O)(=O)c2ccc(Cl)cc2)OCCCC[C@H](C)Oc2ccc(NS(=O)(=O)c3ccc(F)cc3)cc2C1=O,inactive
3,C/C=C1\NC(=O)[C@H]2CSSCC/C=C/[C@H](CC(=O)N[C@H](C(C)C)C(=O)N2)OC(=O)[C@H](C(C)C)NC1=O,active
4,C[C@H]1CN([C@@H](C)CO)C(=O)Cc2cc(NC(=O)Cc3ccccc3)ccc2O[C@@H]1CN(C)S(C)(=O)=O,inactive
5,C[C@@H]1CCCCO[C@@H](CN(C)S(=O)(=O)c2cn(C)cn2)[C@H](C)CN([C@H](C)CO)C(=O)c2cc(N(C)C)ccc2O1,inactive
6,C[C@H](CO)N1C[C@H](C)[C@@H](CN(C)C(=O)Nc2cccc3ccccc23)Oc2ccc(NC(=O)Nc3ccc4c(c3)OCO4)cc2C1=O,inactive
7,COc1ccc(NC(=O)Nc2ccc3c(c2)C(=O)N([C@H](C)CO)C[C@H](C)[C@@H](CN(C)Cc2ccncc2)OCCCC[C@@H](C)O3)cc1,inactive
8,C[C@H](CO)N1C[C@H](C)[C@H](CN(C)C(=O)Nc2ccc(F)cc2)OCCCC[C@H](C)Oc2ccc(NC(=O)CCCN(C)C)cc2C1=O,inactive
9,C[C@@H]1CN([C@@H](C)CO)C(=O)Cc2cc(NS(=O)(=O)c3ccc(F)cc3)ccc2O[C@@H]1CN(C)Cc1ccc(Oc2ccccc2)cc1,active
10,CC(C)n1c(=S)[nH]c2ccccc21,active
11,C[C@H](CO)N1C[C@H](C)[C@H](CN(C)Cc2ccc3c(c2)OCO3)Oc2ccc(NC(=O)Nc3cccc4ccccc34)cc2CC1=O,inactive
12,c1ccc2c(c1)Cc1cccnc1-2,inactive
13,C[C@@H]1O[C@@H](O[C@@H]2[C@@H](O)[C@@H](O[C@@H]3O[C@@H](CO)[C@H](O)[C@H]3O)[C@H](OC(=O)[C@]34CCC(C)(C)C[C@H]3C3=CC[C@H]5[C@@]6(C)C[C@H](O)[C@H](O[C@@H]7O[C@@H](C)[C@H](O)[C@@H](O[C@@H]8OC[C@@H](O)[C@H](O)[C@H]8O[C@@H]8O[C@H](CO)[C@@H](O)[C@H](O)[C@H]8O)[C@H]7O)[C@@](C)(CO)[C@@H]6CC[C@@]5(C)[C@]3(C)C[C@H]4O)O[C@H]2C)[C@H](O)[C@H](O)[C@H]1O,active
14,C[C@@H]1CCCCO[C@H](CN(C)CC2CCCCC2)[C@@H](C)CN([C@H](C)CO)C(=O)c2cc(NC(=O)CCC(F)(F)F)ccc2O1,inactive
15,O=C(C[C@H]1C[C@@H]2c3cc(NC(=O)Nc4ccc(C(F)(F)F)cc4)ccc3O[C@@H]2[C@H](CO)O1)NCc1ccc(Cl)cc1,inactive
16,C[C@@H]1CN([C@H](C)CO)C(=O)Cc2cc(NC(=O)Nc3ccc(C(F)(F)F)cc3)ccc2O[C@H]1CN(C)S(=O)(=O)c1ccc(Cl)cc1,inactive
17,CN[C@@H]1[C@@H](C)O[C@@H](O[C@H]2[C@H](C)O[C@@H](O[C@@H]3/C(C)=C/C[C@@H]4C[C@@H](C[C@]5(C=C[C@H](C)[C@@H](C(C)C)O5)O4)OC(=O)[C@@H]4C=C(C)[C@@H](O)[C@H]5OC/C(=C\C=C\[C@@H]3C)[C@]54O)C[C@@H]2OC)C[C@H]1OC,active
